What is called AC50 is the concentration at which the activity in the assay is half-maximal.

“And” between values parts separate entries of the source, which are not always exact repeats. Equal entries are not always repeated. The source holds several records for some structures; these can differ, active in one and inactive in another. The source made the active and inactive calls. How the source made its calls: active means hit-call score of the fitted dose curve at least 0.9, where 1 is the maximum; inactive means score below 0.9.

Outcome and AC50 data for 38 compounds are collected here from PubChem BioAssay (EPA / NIEHS).

Read-out in this experiment: Interleukin-8 (IL8), CXCL8 (gene 3576)
The experiment can be described thus: BSK_BF4T_IL8: BioMAP Diversity Plus: BF4T Assay for Interleukin-8 (IL8) Biomarker Activity (AID 2284263). The following applies: primary human bronchial epithelial cells with fibroblasts. The procedure: BSK_BF4T is a cell-based, multiplexed-readout assay that uses bronchial epithelial cells and dermal fibroblasts, a human vascular primary cell, with measurements taken at 24 hours after chemical dosing in a microplate: 96-well plate.BSK_BF4T_IL8 is an assay component measured in the BSK_BF4T assay. It measures IL-8 antibody related to regulation of gene expression using ELISA technology.Data from the assay component BSK_BF4T_IL8 was analyzed at the endpoint, BSK_BF4T_IL8, in the positive analysis fitting direction relative to DMSO as the negative control and baseline of activity. Using a type of binding reporter, gain or loss-of-signal activity can be used to understand protein changes. To generalize the intended target to other relatable targets, this assay endpoint is annotated to the 'cytokine' intended target family, where the subfamily is 'interleukins'.
The levels of cell surface (or secreted, indicated by the prefix "s") biomarker endpoints were measured by ELISA. Overt cytotoxicity to cells in confluent adherent cultures (all systems other than the BT system) was assessed by measuring total protein levels using sulforhodamine B (SRB) staining in parallel cultures at the time of biomarker measurements, indicated as SRB endpoints. For proliferation assays for adherent cell types, individual cell types are cultured at sub-confluence and relative cell numbers quantified by SRB staining at time points optimized for each system (48 h: 3C and CASM3C systems; 72 h: BT and HDF3CGF systems; 96 h: SAg system). SRB was performed by staining cells with 0.1% SRB after fixation with 10% TCA and reading wells at 560 nm.Viability and proliferation of PBMC (T cells) was quantified by Alamar Blue reduction for the SAg and BT systems. For PBMC viability (referred to as PBMC Cytotoxicity within the assay endpoint names), cells were plated (75,000/well in a 96-well plate) and then chemical samples added for 1 h before addition of activators, SEB and TSST-1 (20 ng/mL final concentration each). Cells were incubated for 90 h. Then, Alamar Blue (20 uL/well) (Invitrogen, Cat DAL1100) was added for 6 h, and the plates were read with a fluorescence microplate reader at 546/580 nm (excitation/emission). For PBMC proliferation, cells were plated and activated as above but incubated for only 16 h prior to addition of Alamar Blue. Plates were read after 6 h.
For the compound `N=C(N)C(F)(F)C(F)(F)C(F)(F)C(F)(F)C(F)(F)C(F)(F)C(F)(F)F`, the outcome was inactive.
On to `FC(F)(F)C(F)(F)C(F)(F)C(F)(F)C(F)(F)C(F)(F)C(F)(F)I`, for which the result was inactive and the AC50 is 52.7 nM (active).
As for `OCCCC(F)(F)C(F)(F)C(F)(F)C(F)(F)C(F)(F)C(F)(F)C(F)(F)F`, the AC50 was 40.5 µM (active) and 45.3 µM (active).
As to `C=CC(F)(F)C(F)(F)C(F)(F)C(F)(F)C(F)(F)C(F)(F)C(F)(F)C(F)(F)C=C`, the outcome was inactive.
Still for that read-out and setting: the result for `FC(F)(F)C(F)(F)C(F)(F)N(C(F)(F)C(F)(F)C(F)(F)F)C(F)(F)C(F)(F)C(F)(F)F` reads “inactive”; that for `O=C(O)C(F)(F)C(F)(F)C(F)F`, “inactive”; that for `CCCCCCCCC(F)(F)C(F)(F)C(F)(F)C(F)(F)C(F)(F)C(F)(F)F`, “inactive”.
Still for that read-out and setting: then `O=S(=O)(OCC(F)F)C(F)(F)F`, with “inactive”.
On to `OCCCC(F)(F)C(F)(F)C(F)(F)F`, for which the result was inactive.
Still for that read-out and setting: then `COC(=O)CCC(F)(F)C(F)(F)C(F)(F)C(F)(F)F`, with “inactive”; and `O=C(O)C=C(C(F)(F)F)C(F)(F)F`, with “inactive”; and `O=C(CC(=O)C(F)(F)C(F)(F)F)C(F)(F)F`, with “inactive”.
As for `C=CC(=O)OCC(F)(F)C(F)(F)C(F)(F)C(F)(F)C(F)(F)C(F)(F)C(F)(F)F`, the outcome was inactive.
The same measure, in the same setting: the result for `O=S(=O)(OCCOC(F)(F)F)C(F)(F)F` reads “inactive”; that for `O=C(O)C(F)(F)C(F)(F)C(F)(F)F`, “inactive”.
On the same count and under the same terms, then `OCC(F)(F)C(F)(F)C(F)(F)C(F)(F)C(F)(F)C(F)F`, with “inactive”; and `FC(F)(F)C(F)(F)C(F)(F)C(F)(F)C(F)(F)C(F)(F)C(F)(F)C(F)(F)F`, with “inactive”; and `O=P(O)(O)OCCC(F)(F)C(F)(F)C(F)(F)C(F)(F)C(F)(F)C(F)(F)F`, with “inactive”.
On the same count and under the same terms, the result for `FC(F)(F)C(F)(F)C(F)(F)C(F)(F)C(F)(F)C(F)(F)C(F)(F)C(F)(F)CCS` reads “inactive”; that for `O=C(O)C(F)(F)C(F)(F)C(F)(F)C(F)(F)C(F)(F)C(F)(F)C(F)(F)C(F)(F)C(F)(F)C(F)F`, “inactive”.
`O=C(O)C(F)(F)C(F)(F)F`: the result was inactive.
On the same count and under the same terms, the result for `FC(F)(Br)C(F)(F)C(F)(F)C(F)(F)C(F)(F)C(F)(F)Br` reads “inactive”; that for `CC(C)(C)C(=O)CC(=O)C(F)(F)C(F)(F)C(F)(F)F`, “inactive”; that for `FC(F)(F)C(F)(F)C(F)(F)C(F)(F)CCI`, “inactive”.
For the compound `O=C(O)C(F)(F)C(F)(F)C(F)(F)C(F)(F)C(F)(F)C(F)(F)C(F)(F)C(F)(F)C(F)(F)C(F)(F)C(F)(F)C(F)(F)F`, the outcome was inactive.
For the compound `O=S(=O)(O)C(F)(F)C(F)(F)C(F)(F)C(F)(F)C(F)(F)C(F)(F)C(F)(F)F`, the AC50 is 10400 nM (active) and the result was inactive.
Take `C=CC(F)(F)C(F)(F)C(F)(F)C(F)(F)C(F)(F)C(F)(F)C(F)(F)C(F)(F)F`: the outcome was inactive.
Consider `FC(F)(F)C(F)(F)C(F)(F)C(F)(F)C(F)(F)C(F)(F)CC1CO1` (stereo not given), for which the outcome was inactive.
On the same count and under the same terms, then `O=C(Cl)C(F)(F)C(F)(F)C(F)(F)C(F)(F)C(F)(F)C(F)(F)C(F)(F)C(F)(F)F`, with “inactive”; and `O=C(O)C(F)(F)C(F)(F)C(F)(F)C(F)(F)C(F)(F)C(F)(F)C(F)(F)C(F)(F)C(F)(F)C(F)(F)C(F)(F)C(F)(F)C(F)(F)F`, with “inactive”.
For the compound `O=C(O)C(F)(OC(F)(F)C(F)(OC(F)(F)C(F)(F)C(F)(F)F)C(F)(F)F)C(F)(F)F` (stereo not given), the result was inactive.
Still for that read-out and setting: then `FC(F)(F)C(F)(F)CNCC(F)(F)C(F)(F)F`, with “inactive”; and `FC(F)(F)C(F)(F)C(F)(F)CI`, with “inactive”.
With `Cc1ccc(S(=O)(=O)OCC(F)(F)C(F)(F)C(F)(F)C(F)(F)C(F)(F)C(F)F)cc1`, the result was inactive.
On the same count and under the same terms, the result for `FC(F)(F)C(F)(F)C(F)(F)C(F)(F)C(F)(F)CCI` reads “inactive”.
Still for that read-out and setting: the result for `FC(F)(F)C(F)(F)C(F)(F)C(F)(F)C(F)(F)C(F)(F)CCS` reads “inactive”; that for `C=C(C)C(=O)OCC(F)(F)C(F)(F)C(F)(F)C(F)(F)C(F)(F)C(F)(F)C(F)(F)F`, “inactive”; that for `O=C(O)C(F)(F)C(F)(F)C(F)(F)C(F)(F)F`, “inactive”.
